Results filed as inconclusive are left out. Activity calls are given as the source filed them. Unless noted, calls follow the shape of the dose curve; as a rule, active = well fitted curve in either direction with a large enough effect (not every such curve was filed as active); inconclusive = small, poorly fitted or top-dose-only effect, or another doubt; inactive = flat fitted curve, though single readings scatter.
What was measured:
[1] = biological target: Lysosomal acid glucosylceramidase (Homo sapiens) (UniProt P04062); test: Glucocerebrosidase-p2 (AID 348; in the data active = potency below about 10 µM; also: potency is read from the fitted curve at half-maximal effect); conditions: purified GBA, blue fluorogenic substrate, 40 min
Lysosomal acid glucosylceramidase (Homo sapiens), sequence (P04062 whole entry, looked up): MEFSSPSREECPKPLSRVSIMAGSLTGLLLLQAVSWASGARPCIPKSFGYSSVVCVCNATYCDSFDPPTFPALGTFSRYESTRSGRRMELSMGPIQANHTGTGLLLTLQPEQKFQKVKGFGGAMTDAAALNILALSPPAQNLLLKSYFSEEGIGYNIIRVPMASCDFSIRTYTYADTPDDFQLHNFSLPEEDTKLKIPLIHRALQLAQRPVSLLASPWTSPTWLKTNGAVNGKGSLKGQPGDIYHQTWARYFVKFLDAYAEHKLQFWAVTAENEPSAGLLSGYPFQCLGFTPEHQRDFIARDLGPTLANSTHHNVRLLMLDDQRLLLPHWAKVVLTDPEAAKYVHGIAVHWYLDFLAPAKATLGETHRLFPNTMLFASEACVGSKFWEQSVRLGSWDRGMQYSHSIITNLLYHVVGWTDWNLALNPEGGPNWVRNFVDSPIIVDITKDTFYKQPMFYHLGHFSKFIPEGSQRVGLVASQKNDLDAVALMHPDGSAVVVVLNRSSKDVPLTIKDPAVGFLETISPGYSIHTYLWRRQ
Method in brief: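 Compounds titrated from 0.6 nM upwards against 0.2 nM enzyme in pH 5.9 citric acid/KH2PO4, taurocholate, tween-20; blue fluorogenic substrate 80 uM, 40 min room temperature, stopped and read Ex 365/Em 440 for AC50.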

[2] = AP1 Signaling Pathway (AID 357); conditions: ME-180 AP-1-bla reporter, EGF-induced, beta-lactamase ratio, 5 h; at 7.69 µM (top of the series) unless noted;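 also: ME-180 reporter cells stimulated with EGF at its EC50 level; % is scaled to controls: 0 for no effect and ±100 for the full control effect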
Method in brief: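 AP-1-bla ME-180 cells, Opti-MEM + 0.5% dialyzed FBS, plated overnight 37 °C. Cpd titration + EC50 EGF, 5 h 37 °C. CCF4 2.5 h RT; ex 405, em 460/530 ratio → %activity, AC50.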

[3] = biological target: Cytochrome P450 1A2 (Homo sapiens) (UniProt P05177); test: p450-cyp1a2 (AID 410; calls by dose curve; also: potency is read from the fitted curve at half-maximal effect;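 as to activity change, negative = inhibition: -100% = full effect of reference inhibitor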); conditions: recombinant CYP1A2, luciferin-ME demethylation, luminescence; series mostly up to 57 µM
Cytochrome P450 1A2 (Homo sapiens), sequence (P05177 whole entry, looked up): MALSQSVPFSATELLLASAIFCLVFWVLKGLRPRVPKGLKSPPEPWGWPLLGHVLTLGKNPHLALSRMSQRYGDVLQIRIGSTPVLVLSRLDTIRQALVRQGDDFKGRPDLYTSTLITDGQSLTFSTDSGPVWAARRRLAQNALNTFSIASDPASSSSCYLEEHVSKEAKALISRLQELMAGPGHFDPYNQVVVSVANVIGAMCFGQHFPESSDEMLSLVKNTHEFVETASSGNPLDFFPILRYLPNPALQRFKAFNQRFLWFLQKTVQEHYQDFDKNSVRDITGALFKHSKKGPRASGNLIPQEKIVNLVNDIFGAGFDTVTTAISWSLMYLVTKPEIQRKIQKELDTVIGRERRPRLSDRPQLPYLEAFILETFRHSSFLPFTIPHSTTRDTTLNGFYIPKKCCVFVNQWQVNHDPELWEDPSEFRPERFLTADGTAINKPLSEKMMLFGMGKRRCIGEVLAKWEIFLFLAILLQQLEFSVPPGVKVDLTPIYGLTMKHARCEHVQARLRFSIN
Method in brief: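 Inhibition was calculated relative to 57 uM furafylline (full inhibition). The reaction used human CYP1A2 at 20nM with Luciferin-ME at its Km, 100uM, driven by an NADPH-regenerating system for 60 min at room temperature.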

[4] = Stat Signaling Pathway (AID 446); conditions: ME-180 (cervical carcinoma) SIE beta-lactamase reporter, IL-6 stimulated, 5 h; at 7.69 µM (top of the series) unless noted;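 also: ME-180 cervical cancer cells given 40 pM IL-6 alongside compound; SIE-controlled beta-lactamase reporter measured as 460/530 nm FRET emission ratio; % is scaled to controls: 0 for no effect and ±100 for the full control effect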
Method in brief: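 IL-6/STAT signaling read in ME-180 cells via an SIE beta-lactamase reporter. Stimulus was 40 pM IL-6 (its AC50) for 5 hrs, so both activation and inhibition register.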

[5] = biological target: Glucocorticoid receptor (Homo sapiens) (UniProt P04150); test: GR-EFC Redistribution (AID 451; calls by dose curve; also: potency is read from the fitted curve at half-maximal effect); conditions: CHO-K1 GR-EFC translocation, beta-gal luminescence, 2 h
Glucocorticoid receptor (Homo sapiens), sequence (P04150 whole entry, looked up, the tested form may be a part): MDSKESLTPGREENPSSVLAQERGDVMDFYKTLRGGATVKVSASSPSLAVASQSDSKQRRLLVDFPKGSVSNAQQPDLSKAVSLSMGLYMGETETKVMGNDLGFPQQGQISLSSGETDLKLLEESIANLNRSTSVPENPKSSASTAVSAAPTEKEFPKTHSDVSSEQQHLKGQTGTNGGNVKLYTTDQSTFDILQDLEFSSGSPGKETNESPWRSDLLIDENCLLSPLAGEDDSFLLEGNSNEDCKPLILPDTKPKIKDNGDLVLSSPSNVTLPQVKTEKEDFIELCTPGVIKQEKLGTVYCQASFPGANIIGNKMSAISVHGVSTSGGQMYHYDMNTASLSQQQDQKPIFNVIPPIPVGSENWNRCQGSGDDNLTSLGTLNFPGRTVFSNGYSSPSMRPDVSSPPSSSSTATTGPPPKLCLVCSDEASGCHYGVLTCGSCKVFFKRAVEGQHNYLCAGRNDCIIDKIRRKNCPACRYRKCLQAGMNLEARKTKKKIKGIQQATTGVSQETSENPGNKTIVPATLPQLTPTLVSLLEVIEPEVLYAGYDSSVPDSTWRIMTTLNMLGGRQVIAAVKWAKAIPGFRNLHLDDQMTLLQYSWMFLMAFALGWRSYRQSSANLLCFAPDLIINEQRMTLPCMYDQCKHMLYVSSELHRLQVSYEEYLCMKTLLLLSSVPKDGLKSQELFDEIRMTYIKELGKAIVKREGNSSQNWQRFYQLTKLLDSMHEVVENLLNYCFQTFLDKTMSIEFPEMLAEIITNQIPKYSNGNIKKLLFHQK
Method in brief: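 Translocation of GR-ED fusion to nuclear EA restores b-gal, read by luminescence after 1 h room-temperature detection. Engineered CHO-K1 biosensor cells, 1,000/well, exposed 2 h at 37 C to titrations up to 46 uM final.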

[6] = biological target: Mitogen-activated protein kinase 10 (Mus musculus) (UniProt Q61831); test: JNK3 AlphaScreen Assay (AID 530); conditions: JNK3 lysate, c-Jun phosphorylation; series mostly up to 57.1 µM;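 also: kinase came from lysate of stimulated human HepG2 cells; signal reports phosphorylation of biotinylated GST-cJun 1-79 at Ser73 with 10 µM ATP; % is scaled to controls: 0 for no effect and ±100 for the full control effect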
Method in brief: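 Room-temperature AlphaScreen kinase assay; pre-activated HepG2 lysate as JNK3 source, biotin-GST-cJun(1-79) substrate, 10 uM ATP, compound 15 min preincubation.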

[7] = biological target: Cytochrome P450 3A4 (Homo sapiens) (UniProt P08684); test: qHTS Assay for Activators of Cytochrome P450 3A4 (AID 885; active = well fitted curve in the direction sought with a large enough effect; an effect the other way counts as inactive or inconclusive; also: nearly all actives have a fitted effect of over 65% in size); conditions: recombinant CYP3A4, Luciferin-PPXE luminescence, 60 min; series mostly up to 57.1 µM
Method in brief: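 Quantitative HTS format: compounds preincubated with 20nM human CYP3A4 and Luciferin-PPXE substrate at KM, reaction started by NADPH regeneration, stopped after 60 min, luciferase luminescence read 20 min later.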

[8] = qHTS Assay for Lipid Storage Modulators (AID 1519; calls by dose curve); conditions: Drosophila S3 cells, BODIPY lipid droplet/cell ratio, laser cytometry, cells loaded with oleic acid; for activity change, negative = inhibition: at 57.5 µM (top of the series)
Method in brief: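 Cells seeded at 5,000 per well were treated with compounds over a concentration series and loaded with oleic acid (400 uM, as added). Lipid droplet fluorescence (488 nm excitation, 500-530 nm channel) was read by laser-scanning cytometry and normalized to 20 uM Triacsin C.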

[9] = Primary qHTS for small molecule stabilizers of the endoplasmic reticulum resident proteome: Secreted ER Calcium Modulated Protein (SERCaMP) assay (AID 1508630; active = well fitted curve in the direction sought with a large enough effect; an effect the other way counts as inactive or inconclusive; also: % is scaled to controls: 0 for no effect and ±100 for the full control effect); conditions: SH-SY5Y GLuc-SERCaMP (Gaussia luciferase released on ER calcium loss) secretion, thapsigargin, luminescence; series mostly up to 38.4 µM
Method in brief: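 GLuc-SERCaMP-expressing SH-SY5Y cells, pretreated 16 h with compound, are challenged with thapsigargin to empty ER calcium stores; after 4 h, coelenterazine is added directly to the medium and luminescence is imaged.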

[10] = biological target: 3',5'-cyclic-AMP phosphodiesterase 4B (Homo sapiens) (UniProt Q07343); test: qHTS Assay for Inhibitors of PDE-IV (AID 607; active = well fitted activation curve with a large enough effect in the main read-out, with a control signal flat, not every such curve was filed as active; also: % of control where 0% means no effect); conditions: HEK293 ACTOne CNG channel cells, membrane potential fluorescence; series mostly up to 22.9 µM
3',5'-cyclic-AMP phosphodiesterase 4B (Homo sapiens), sequence (Q07343 whole entry, looked up): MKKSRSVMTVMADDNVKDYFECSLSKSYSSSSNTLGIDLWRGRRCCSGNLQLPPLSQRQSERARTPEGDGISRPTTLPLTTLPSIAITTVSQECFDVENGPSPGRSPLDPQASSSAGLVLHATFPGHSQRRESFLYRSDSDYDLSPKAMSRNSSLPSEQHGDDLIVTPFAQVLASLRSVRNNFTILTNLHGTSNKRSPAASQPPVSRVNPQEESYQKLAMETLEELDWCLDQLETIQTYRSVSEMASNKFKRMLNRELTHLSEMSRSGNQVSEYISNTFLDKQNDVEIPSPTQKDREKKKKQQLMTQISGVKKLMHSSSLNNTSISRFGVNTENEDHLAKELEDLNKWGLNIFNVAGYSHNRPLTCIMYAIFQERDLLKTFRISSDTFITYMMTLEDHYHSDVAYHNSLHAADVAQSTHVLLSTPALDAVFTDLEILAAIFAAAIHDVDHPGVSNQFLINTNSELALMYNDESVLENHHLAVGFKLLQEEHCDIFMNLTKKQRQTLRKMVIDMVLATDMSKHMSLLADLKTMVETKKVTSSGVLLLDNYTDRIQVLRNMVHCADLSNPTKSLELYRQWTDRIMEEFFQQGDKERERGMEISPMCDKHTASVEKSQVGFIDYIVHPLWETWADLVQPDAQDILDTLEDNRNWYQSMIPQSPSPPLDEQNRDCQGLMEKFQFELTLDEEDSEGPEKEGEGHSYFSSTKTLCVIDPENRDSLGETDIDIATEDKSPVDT
Method in brief: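 Live HEK293 cells with a modified cyclic nucleotide-gated (CNG) channel report intracellular cAMP via membrane-potential dye fluorescence (ex 535/em 590 nm). Endogenous PDE-IV was targeted. Compounds were tested at up to 22.9 uM final; RO 20-1724 100 uM served as control.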

[11] = biological target: Cytochrome P450 2C9 (Homo sapiens) (UniProt P11712); test: qHTS Assay for Inhibitors and Substrates of Cytochrome P450 2C9 (AID 883; active = well fitted curve in the direction sought with a large enough effect; an effect the other way counts as inactive or inconclusive; also: potency is read from the fitted curve at half-maximal effect; nearly all actives have a fitted effect of over 60% in size); conditions: recombinant CYP2C9, luciferin-H luminescence, 60 min; series mostly up to 57.1 µM
Cytochrome P450 2C9 (Homo sapiens), sequence (P11712 whole entry, looked up): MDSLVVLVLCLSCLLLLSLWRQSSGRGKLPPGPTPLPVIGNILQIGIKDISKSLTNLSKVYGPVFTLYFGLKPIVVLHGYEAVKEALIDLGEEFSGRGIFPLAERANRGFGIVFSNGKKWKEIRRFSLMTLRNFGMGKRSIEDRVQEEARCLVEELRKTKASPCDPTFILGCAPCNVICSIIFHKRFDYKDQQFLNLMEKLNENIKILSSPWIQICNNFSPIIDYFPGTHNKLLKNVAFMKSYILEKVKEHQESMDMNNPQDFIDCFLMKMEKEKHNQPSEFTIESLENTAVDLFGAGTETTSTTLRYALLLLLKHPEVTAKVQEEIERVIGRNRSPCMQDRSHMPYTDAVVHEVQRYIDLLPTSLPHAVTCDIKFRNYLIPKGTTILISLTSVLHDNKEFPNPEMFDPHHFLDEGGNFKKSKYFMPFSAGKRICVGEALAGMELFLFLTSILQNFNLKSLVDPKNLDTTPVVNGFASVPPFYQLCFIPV
Method in brief: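 Inhibition of CYP2C9 is scored as loss of luminescence, with 57uM sulphaphenazole defining 100% inhibition. Substrate Luciferin-H is used at 100uM, equal to its KM; enzyme at 10nM in 25mM KPO4, 60 min at 37C with NADPH regeneration.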

[12] = biological target: Cytochrome P450 2C19 (Homo sapiens) (UniProt P33261); test: qHTS Assay for Inhibitors and Substrates of Cytochrome P450 2C19 (AID 899; active = well fitted curve in the direction sought with a large enough effect; an effect the other way counts as inactive or inconclusive; also: potency is read from the fitted curve at half-maximal effect; nearly all actives have a fitted effect of over 60% in size); conditions: recombinant CYP2C19, luciferin-H EGE luminescence; series mostly up to 57.1 µM
Cytochrome P450 2C19 (Homo sapiens), sequence (P33261 whole entry, looked up): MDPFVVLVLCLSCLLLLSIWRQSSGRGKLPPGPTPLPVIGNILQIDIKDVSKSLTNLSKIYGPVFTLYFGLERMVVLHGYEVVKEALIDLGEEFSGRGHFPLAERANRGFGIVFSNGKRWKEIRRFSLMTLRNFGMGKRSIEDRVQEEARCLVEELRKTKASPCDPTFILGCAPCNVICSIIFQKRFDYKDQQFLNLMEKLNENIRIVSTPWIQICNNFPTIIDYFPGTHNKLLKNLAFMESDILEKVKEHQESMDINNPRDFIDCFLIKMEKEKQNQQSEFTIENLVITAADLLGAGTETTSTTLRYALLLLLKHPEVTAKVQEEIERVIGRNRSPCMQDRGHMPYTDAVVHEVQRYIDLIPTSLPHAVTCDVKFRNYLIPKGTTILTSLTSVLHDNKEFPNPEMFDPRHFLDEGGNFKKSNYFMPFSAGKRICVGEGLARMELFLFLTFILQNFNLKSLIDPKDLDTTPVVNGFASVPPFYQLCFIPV
Method in brief: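 5nM enzyme + 10uM Luciferin-H EGE (=KM), 50mM KPO4; cpd pin-transferred, 10 min 37C; NADPH regen, 60 min 37C; stopped w/ luciferin detection reagent, 20 min; luminescence. Normalized to 57uM ketoconazole (AC100).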

[13] = biological target: Cytochrome P450 2D6 (Homo sapiens) (UniProt P10635); test: qHTS Assay for Inhibitors and Substrates of Cytochrome P450 2D6 (AID 891; active = well fitted curve in the direction sought with a large enough effect; an effect the other way counts as inactive or inconclusive; also: potency is read from the fitted curve at half-maximal effect; nearly all actives have a fitted effect of over 60% in size); conditions: recombinant CYP2D6, luciferin-ME EGE luminescence; series mostly up to 57.1 µM
Cytochrome P450 2D6 (Homo sapiens), sequence (P10635 whole entry, looked up): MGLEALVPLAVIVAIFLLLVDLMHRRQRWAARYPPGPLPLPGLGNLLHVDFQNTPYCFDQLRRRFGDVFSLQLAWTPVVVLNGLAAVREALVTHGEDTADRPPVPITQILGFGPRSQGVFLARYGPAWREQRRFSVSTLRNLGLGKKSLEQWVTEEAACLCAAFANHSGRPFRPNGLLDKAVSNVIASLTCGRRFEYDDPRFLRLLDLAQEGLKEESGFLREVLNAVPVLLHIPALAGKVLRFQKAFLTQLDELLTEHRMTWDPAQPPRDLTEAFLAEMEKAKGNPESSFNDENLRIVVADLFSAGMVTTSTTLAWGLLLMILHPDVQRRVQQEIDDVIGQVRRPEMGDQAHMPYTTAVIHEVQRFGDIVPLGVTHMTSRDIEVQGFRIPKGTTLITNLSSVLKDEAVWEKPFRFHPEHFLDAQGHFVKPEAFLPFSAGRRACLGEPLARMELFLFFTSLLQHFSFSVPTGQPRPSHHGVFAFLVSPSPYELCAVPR
Method in brief: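 Human CYP2D6 (5 nM) with 30 uM Luciferin-ME EGE (at Km) in 100 mM KPO4, compound preincubated 10 min, then NADPH regeneration system for 60 min at room temperature. Luciferin read by luminescence; normalized to 1.43 uM quinidine.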

[14] = NFAT Signaling Pathway (AID 444); conditions: Jurkat NFAT-bla M1, carbachol, beta-lactamase ratio, 5 h; at 7.69 µM (top of the series) unless noted
Method in brief: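 Read-out: CCF4 FRET ratio (460 nm/530 nm) after 1 h RT dye loading, used for %activity and AC50 from titration series. Cells: Jurkat NFAT-β-lactamase/M1 line, treated with compound plus 1 uM carbachol for 5 h, 37 °C.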

[15] = biological target: Glucocorticoid receptor (Homo sapiens) (UniProt P04150); test: GR-GFP Redistribution (AID 450;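 active = compounds whose dose series gives a full or clear partial fitted curve of increased nuclear translocation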; also: potency is read from the fitted curve at half-maximal effect); conditions: U2OS GR-GFP nuclear translocation, laser cytometry, 2 h
[16] = Confirmation and Secondary Assay for Modulators of Hemoglobin Beta Chain Splicing at IVS2 705 locus (AID 930; active = well fitted curve in the direction sought with a large enough effect; an effect the other way counts as inactive or inconclusive;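 also: HeLa cells stably expressing the EGFP-705 splicing reporter; GFP fluorescence per well restored by corrected splicing of the IVS2-705 intron in EGFP; % of control where 0% means no effect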); conditions: HeLa EGFP-705 splicing reporter, GFP fluorescence, 48 h; series mostly up to 38.3 µM
Method in brief: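 Fluorescence gain (488 nm laser, 500-520 nm PMT) reflects restored correct splicing of a mutant IVS2-705 intron inside EGFP in stably transfected HeLa cells after 2-day compound treatment.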

[17] = Confirmation and Secondary Assay for Modulators of Hemoglobin Beta Chain Splicing at IVS2 654 locus (AID 910; active = well fitted curve in the direction sought with a large enough effect; an effect the other way counts as inactive or inconclusive;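 also: HeLa cells stably carrying EGFP split by mutant beta-globin IVS2-654 intron; per-well total GFP intensity by laser scanning cytometry after 2-day treatment; % of control where 0% means no effect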); conditions: HeLa EGFP-654 splicing reporter, GFP fluorescence, 48 h; series mostly up to 38.3 µM
Method in brief: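 Readout: per-well total peak green fluorescence (488 nm ex, 500–520 nm em) from objects 5–250 µm, reflecting correct splicing of an EGFP-654 reporter. Compounds were applied for 2 days at 37 °C to overnight-plated HeLa EGFP-654 cells; controls were DMSO and 500 nM IVS2-654 PNA.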

[18] = biological target: Ubiquitin carboxyl-terminal hydrolase 1 (Homo sapiens) (UniProt O94782); test: Inhibitors of USP1/UAF1: Pilot qHTS (AID 504865; active = well fitted curve in the direction sought with a large enough effect; an effect the other way counts as inactive or inconclusive;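 also: rhodamine fluorescence freed from ubiquitin-rhodamine substrate followed over time; top concentration of the series differs between compounds; % is scaled to controls: 0 for no effect and ±100 for the full control effect; nearly all actives have a fitted effect of over 35% in size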); conditions: purified USP1/UAF1, Ub-rhodamine cleavage fluorescence; series mostly up to 54.9 µM
Ubiquitin carboxyl-terminal hydrolase 1 (Homo sapiens), sequence (O94782 whole entry, looked up): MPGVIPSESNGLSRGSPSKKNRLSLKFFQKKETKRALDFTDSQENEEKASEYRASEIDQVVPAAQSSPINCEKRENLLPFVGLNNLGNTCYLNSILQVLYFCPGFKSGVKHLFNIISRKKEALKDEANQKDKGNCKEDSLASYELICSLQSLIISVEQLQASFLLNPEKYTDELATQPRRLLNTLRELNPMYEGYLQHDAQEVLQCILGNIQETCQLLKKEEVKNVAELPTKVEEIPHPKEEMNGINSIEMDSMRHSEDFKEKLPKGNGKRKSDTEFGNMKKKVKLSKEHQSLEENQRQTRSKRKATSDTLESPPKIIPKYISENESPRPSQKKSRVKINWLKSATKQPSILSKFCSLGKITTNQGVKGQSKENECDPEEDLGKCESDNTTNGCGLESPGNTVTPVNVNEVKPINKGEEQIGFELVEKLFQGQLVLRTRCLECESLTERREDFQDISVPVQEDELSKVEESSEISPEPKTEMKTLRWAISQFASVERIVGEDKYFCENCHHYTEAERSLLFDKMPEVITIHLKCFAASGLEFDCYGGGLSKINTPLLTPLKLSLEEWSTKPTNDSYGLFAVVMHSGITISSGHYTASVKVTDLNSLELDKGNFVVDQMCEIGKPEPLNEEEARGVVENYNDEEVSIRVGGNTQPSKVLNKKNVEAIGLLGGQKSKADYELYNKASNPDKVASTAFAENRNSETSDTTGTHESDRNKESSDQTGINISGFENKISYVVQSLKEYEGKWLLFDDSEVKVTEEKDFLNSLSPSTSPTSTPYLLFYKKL
Method in brief: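 In 50mM HEPES pH 7.8 containing 0.5mM EDTA, 1mM TCEP, 0.1 mg/ml BSA and 0.01% Tween-20, 1nM USP1/UAF1 is exposed to compound for 15 min, then Ub-Rho (150nM final) is added and fluorescence is read over time.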

[19] = measured here: cell count channel max response
[20] = measured here: lipid channel max response

Row | SMILES | Potency [1] | activity change, negative = inhibition [2] | Potency [3] | activity, negative = inhibition [4] | Potency [5] | Potency [6] | Potency [7] | activity change, negative = inhibition [8] | max response [8, 19] [%] | max response [8, 20] [%] | outcome [9] | Potency [10] | Potency [11] | Potency [12] | Potency [13] | activity change, negative = inhibition [14] | Potency [15] | outcome [16] | Potency [17] | Potency [18]
1 | CC(C)CN1CCCC2(CCN(C(=O)c3cc(C(F)(F)F)cc(C(F)(F)F)c3)CC2)C1 | > 11.4 µM (inactive) | -4.78% (inactive) | 12.6 µM (active) | -8.44% (inactive) | > 46 µM (inactive) | inactive | inactive | 2.29% (inactive) | 11.6 | 17.9 | inactive |  |  |  |  |  |  |  |  | 
2 | O=C(c1cccc(F)c1)N1CCC2(CC1)CN(c1ccncc1)C2 | > 11.4 µM (inactive) | -2.31% (inactive) | inactive | 1.58% (inactive) | > 46 µM (inactive) |  |  | -4.55% (inactive) | -24.1 | -26.4 | inactive | inactive | 5.01 µM (active) | 3.16 µM (active) |  |  |  |  |  | 
3 | CC(=O)N1CCC2(CCCN(Cc3ccccc3)C2)CC1 | > 11.4 µM (inactive) | -3.56% (inactive) | inactive | 9.01% (inactive) | > 46 µM (inactive) | inactive |  | 2.49% (inactive) | -0.297 | 3.92 | inactive | inactive |  |  | 2.51 µM (active) |  |  |  |  | 
4 | Cc1cccc(CNc2ncnc3ccc(-c4ccccc4C#N)cc23)c1 | > 11.4 µM (inactive) | -28.4% (inactive) |  | -7.62% (inactive) | > 46 µM (inactive) | inactive |  | 0.748% (inactive) | 4.98 | 4.86 | inactive |  |  |  |  | 12.9% (inactive) | > 46 µM (inactive) | inactive |  | 
5 | CC(=O)NCCNc1nc(-c2ccccc2CN(C)C)nc2ccccc12 | > 11.4 µM (inactive) | 6.16% (inactive) |  | 13.7% (inactive) | > 46 µM (inactive) | inactive |  | 5.82% (inactive) | 13.1 | 18.7 | inactive | inactive |  |  |  | 2.15% (inactive) | > 46 µM (inactive) | inactive | inactive | inactive

Reference: PubChem BioAssay (NCATS)
